BioA inh: blocks M. tuberculosis BioA enzyme activity; inhibition, % at 9.99 µM; purified M. tuberculosis BioA enzyme, plate reader; AID 602481; 360,000 tested, 0.096% active; in the data active = inhibition above about 40%
FadD28 binding: M. tuberculosis FadD28 bisubstrate binding inhibition. FadD28 bisubstrate probe binding, fluorescence polarization. 360,000 tested, 0.22% active. AID 588549. inhibition, % at 12.5 µM; in the data active = inhibition above about 8.5%, passing the limit was not always enough
TcdB GH inh: inhibitors of Clostridioides difficile toxin B glycohydrolase | P18177 | TcdB glycohydrolase enzymatic assay, plate reader | inhibition, % at 9.99 µM | 350,000 tested, 0.24% active; in the data active = inhibition above about 10%
Y pestis TopoI: inhibitors of Yersinia pestis topoisomerase I | activity, % at 10 µM | Y. pestis Topo-I cleavage product accumulation, plate reader | 360,000 tested, 0.064% active; in the data active = activity above about 50%, passing the limit was not always enough
VHR inh abs: inhibitors of human VHR1 phosphatase (DUSP3) | AID 1654 | recombinant VHR phosphatase, pNPP absorbance | 290,000 tested, 0.52% active | inhibition, % at 13.3 µM; in the data active = inhibition above about 50%
Target sequence (P51452 whole entry, looked up): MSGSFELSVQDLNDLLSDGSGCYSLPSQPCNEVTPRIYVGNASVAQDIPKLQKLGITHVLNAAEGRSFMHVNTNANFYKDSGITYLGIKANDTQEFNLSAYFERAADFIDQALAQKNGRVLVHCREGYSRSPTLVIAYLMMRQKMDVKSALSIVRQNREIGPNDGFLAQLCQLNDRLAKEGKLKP
MazEF act: MazEF (E. coli) toxin RNase activation; FAM/BHQ RNA-DNA oligo cleavage fluorescence, 5 h; activation, % at 20 µM; 350,000 tested, 0.32% active; in the data active = activation above about 50%
Target sequence (P0AE70 whole entry, looked up): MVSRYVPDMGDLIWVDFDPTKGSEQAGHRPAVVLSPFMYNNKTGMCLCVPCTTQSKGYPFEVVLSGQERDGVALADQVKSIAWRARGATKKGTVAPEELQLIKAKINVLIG
Numbers without * were called inactive; x = no result given; + = active, no number; ! = not active in a repeat. This is a sample that favours compounds with a hit; in the whole collection about 1% have one here.

SMILES	BioA inh	FadD28 binding	TcdB GH inh	Y pestis TopoI	VHR inh abs	MazEF act
O=C(Nc1ccc(C(=O)NCCCN2CCCCC2)cc1)C1=CSCCO1	5	-1	2	-4	57*	12
COc1cc(Cc2ccc(N)c(OC)c2)ccc1N	x	-2	15*	-9	-14	1
O=C(CCc1ccccc1)Nc1ccc(NC(=O)c2ccco2)cc1	-1	0	0	1	8	2
COC1C(OC(=O)c2ccc(C)[nH]2)C(O)C(Oc2ccc3c(O)c(NC(=O)c4ccc(O)c(CC=C(C)C)c4)c(=O)oc3c2Cl)OC1(C)C (stereo not given)	4	20*	1	-4	28	55*
CC(C)(C)NC(=O)CN(C(=O)CCC(=O)Nc1nccs1)c1ccc(F)cc1	0	-2	3	0	4	-2
CC1(C)OC(c2ccccc2)=C/C(=C/C=C2C(=O)NC(=S)NC2=O)O1	x	x	0	x	9	+
NNC(=S)Nc1cccc(-c2n[nH]c(=S)o2)c1	3	9.5*	0	-3	8	1
O=C1NC(=S)SC1=Cc1cc(Br)ccc1O	x	12*	1	-2	x	-38
C[C@@H]1CN([C@H](C)CO)C(=O)c2cc(NC(=O)Cc3ccccc3)ccc2O[C@@H](C)CCCCO[C@H]1CN(C)C(=O)NC1CCCCC1	-3	x	1	x	x	x
C=CCc1ccc(OCCn2nnc3ccccc32)c(OC)c1	-1	-3	1	24	56*	-4
CCOC(=O)/C(C#N)=N/Nc1ccc(S(=O)(=O)N2CCc3ccccc32)cc1	x	-1	x	-2	-7	1
CCN(CC)CCN(Cc1cc2cc3c(cc2[nH]c1=O)OCO3)C(=S)NCCCN(C)C	0	-1	0	-5	52*	8
O=C(O)c1cc(-c2ccc(/C=C3\NC(=O)N(c4ccccc4)C3=O)o2)ccc1Cl	0	2	2	-7	-15	-13
COCC(=O)Nc1ccc2c(c1)OC[C@H](C)N(Cc1ccncc1)C[C@H](C)[C@@H](OC)CN(C)C2=O	x	x	0	x	x	x
Cc1ccc(NC2CCCN(C(=O)CCCN3CCCCC3=O)C2)cc1C (stereo not given)	2	0	2	10	37	7
COC(=O)CCC(=O)NC1CC(C)(C)Cc2c1cnn2-c1ccc(F)cc1 (stereo not given)	-1	-2	2	-9	0	7
COc1cc(/C=C2\SC(=O)N(CC(=O)Nc3cccc(C)c3)C2=O)cc([N+](=O)[O-])c1O	x	31*	0	-12	11	-1
CN(Cc1ccccc1)C(=O)c1cn(C)c2ccc(S(=O)(=O)N3CCCC3)cc2c1=O	1	0	0	-4	51*	-18
COc1ccccc1NC(=O)NNC(=O)CCN1CCOCC1	0	-5	1	8	57*	-3
O=C(O)CC/C(=C\c1ccc2c(c1)OCO2)c1nc2ccccc2s1	15	-1	2	-4	7	60*
Nc1c(S(=O)(=O)O)cc(NC(=O)c2ccccc2)c2c1C(=O)c1ccccc1C2=O	-1	26*	2	-9	2	-21
Cc1cccc(NC(=O)CCNS(=O)(=O)c2cccc3nonc23)c1C	x	-2	1	0	2	-17
CN(C)c1ccc(C(=O)/C=C/c2ccccc2)cc1	-1	-2	2	13	18	459*
O=C(Nc1sc(-c2ccccc2)cc1C(=O)O)c1ccccc1	8	19*	1	4	18	-29
CC(=O)Nc1ccc(N2CCCC(C)C2)c([N+](=O)[O-])c1 (stereo not given)	x	2	2	-10	21	-3
SMILES	BioA inh	FadD28 binding	TcdB GH inh	Y pestis TopoI	VHR inh abs	MazEF act
CN(C)CCCNC(=O)C[C@@H]1CC[C@H]2[C@@H](COC[C@@H](O)CN2CC2CCCCC2)O1	x	x	0	x	x	x
CCOC(=O)N1CCN(c2ncnc3c2oc2nc(C(C)C)c4c(c23)CCC4)CC1	-2	-5	x	-8	3	55*
CC1=C(C(=O)N2CCOCC2)C(c2ccc(Br)cc2)NC(=S)N1c1ccccc1 (stereo not given)	x	-1	1	11	11	1
CCC(C)C(N)C1=NC(C(=O)N[C@@H](CC(C)C)C(=O)N[C@H](CCC(=O)O)C(=O)N[C@H](C(=O)N[C@H]2CCCCNC(=O)[C@H](CC(N)=O)NC(=O)[C@@H](CC(=O)O)NC(=O)[C@H](Cc3cnc[nH]3)NC(=O)[C@@H](Cc3ccccc3)NC(=O)[C@H]([C@@H](C)CC)NC(=O)[C@@H](CCCN)NC2=O)[C@@H](C)CC)CS1 (stereo not given in full)	2	-2	0	16	x	387*
CC(=O)Nc1ccc(NS(=O)(=O)c2cccc3nonc23)cc1	-1	0	1	-4	58*	9
O=C(C[C@H]1CC[C@@H](NC(=O)C2CC2)[C@@H](CO)O1)NCC1CC1	1	x	-1	x	x	x
O=C(Nc1ccc(Cl)c(Cl)c1)Nc1ccc(N2CCCC2)c(S(=O)(=O)Nc2ccccc2Cl)c1	x	-7	x	-8	11	14
O=C1CC(=Nc2ccc([N+](=O)[O-])cc2)NN1c1c(Cl)cc(Cl)cc1Cl	-1	15*	3	-11	x	-10
CCC(/C=C1\Oc2ccc(OC)cc2N1C)=C\c1sc2ccccc2[n+]1CCCS(=O)(=O)[O-]	-1	-3	-1	-5	x	-652
Cc1cccc(NC(=O)c2ccc(NCC3CCCO3)c([N+](=O)[O-])c2)c1 (stereo not given)	x	-3	x	5	-8	121*
COc1ccc(-c2ccc(-c3noc(-c4ccccc4OC)n3)c(OC)n2)cc1	x	-6	x	10	6	61*
O=C(CSc1nc2ccccc2c(=O)n1Cc1ccco1)Nc1cccc(O)c1	x	-2	-1	-14	-11	59*
COc1ccc(C(O)(C(C)C)C(CN2CCOCC2)c2ccccc2)cc1 (stereo not given)	-1	-4	21*	15	-11	3
CCOC(=O)c1cc([N+](=O)[O-])sc1N	-1	-2	29*	-1	29	4
COc1ccc(NC(=O)N(C)C[C@H]2Oc3c(NC(=O)Nc4ccc(C(F)(F)F)cc4)cccc3C(=O)N([C@@H](C)CO)C[C@H]2C)cc1	-2	x	x	x	x	x
CCCCCCCCCCCCCCCC(O)C(N)CO (stereo not given)	-2	49*	2	3	20	-10
COc1ccc2c3c([nH]c2c1)[C@H](CO)N(C(=O)CN(C)C)CC31CCN(CC2CCCC2)CC1	x	x	-2	x	x	x
C[C@H](CO)N1C[C@H](C)[C@H](CN(C)Cc2ccncc2)Oc2cc(C#CC3CC3)ccc2S1(=O)=O	6	x	0	x	x	x
COc1cccc(-c2cnc3c(c2)C(=O)N([C@H](C)CO)C[C@@H](C)[C@H](CN(C)C(C)=O)O3)c1	0	x	0	x	x	x
C[C@H](CO)N1C[C@H](C)[C@H](CN(C)Cc2ccncc2)Oc2ncc(C#CC3CCCC3)cc2C1=O	-2	x	0	x	x	x
O=S1(=O)N=C(Nc2ccc(S(=O)(=O)N3CCCCC3)cc2)c2ccccc21	x	-6	x	-1	53*	-1
C[C@@H]1CN([C@H](C)CO)C(=O)c2cccc(NC(=O)CCCCCC(=O)Nc3ccccc3N)c2O[C@@H]1CN(C)Cc1ccc(Cl)c(Cl)c1	x	x	1	x	x	x

Compound activity from PubChem.
